{"source": "PubChem BioAssay", "key": {"Albumin (Bos taurus)": {"target": "Albumin (Bos taurus) (UniProt P02769)", "sequence (P02769 whole entry, looked up)": "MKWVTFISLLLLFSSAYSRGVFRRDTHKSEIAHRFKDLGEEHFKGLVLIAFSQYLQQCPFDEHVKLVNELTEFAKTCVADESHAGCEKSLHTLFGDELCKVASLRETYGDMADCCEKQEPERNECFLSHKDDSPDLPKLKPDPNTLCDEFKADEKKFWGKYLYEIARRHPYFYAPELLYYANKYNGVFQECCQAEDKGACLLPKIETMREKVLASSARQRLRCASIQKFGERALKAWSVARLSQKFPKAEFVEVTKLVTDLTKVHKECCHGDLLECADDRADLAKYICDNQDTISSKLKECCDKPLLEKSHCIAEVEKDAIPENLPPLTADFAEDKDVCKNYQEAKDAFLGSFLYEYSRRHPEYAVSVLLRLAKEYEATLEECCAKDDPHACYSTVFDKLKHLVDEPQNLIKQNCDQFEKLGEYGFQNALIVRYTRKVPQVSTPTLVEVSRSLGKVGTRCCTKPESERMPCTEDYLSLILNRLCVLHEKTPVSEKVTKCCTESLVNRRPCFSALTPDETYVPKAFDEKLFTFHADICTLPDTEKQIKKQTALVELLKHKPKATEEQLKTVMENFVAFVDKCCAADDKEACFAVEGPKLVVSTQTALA", "test": "compounds binding labelled BSA control protein – biochemical, small-molecule microarray, Alexa647 label, 635/667 nm fluorescence, artefact control for SMM control protein annotation, profiling panel (AID 1118);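 also: score merges 667 nm emission intensity and signal-to-noise per printed compound spot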", "conditions": "BSA-A647 binding, fluorescence 635 nm, higher = more signal"}, "[1]": {"test": "probe aXIP binding to arrayed compounds – biochemical, NeuroSMM set, 635/667 nm fluorescence, primary screen (AID 1119);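 also: probe is the protein aXip251-270 applied at 1 µg/mL to compound-printed slides; binding of probe to printed compounds measured as 667 nm fluorescence plus signal to noise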", "conditions": "small-molecule microarray, higher = more signal, called active from +8 up or from −8 down"}, "[2]": {"test": "probe aNOTCH3 binding on compound microarray – biochemical, small-molecule microarray, 635/667 nm fluorescence, primary screen (AID 1120);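 also: probe is a biotin-tagged antibody raised against NOTCH3 rather than NOTCH3 protein; score merges spot fluorescence near 667 nm with spot signal to noise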", "conditions": "higher = more signal"}, "[3]": {"test": "probe aNOTCH2 binding on compound microarray – biochemical, small-molecule microarray, 635/667 nm fluorescence, primary screen (AID 1121);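 also: score merges feature fluorescence read at 667 nm with its signal to noise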", "conditions": "higher = more signal"}, "[4]": {"target": "Carbonic anhydrase 2 (Homo sapiens) (UniProt P00918)", "test": "compounds binding carbonic anhydrase 2 – biochemical, small-molecule microarray, Alexa647-labelled CAII, profiling panel (AID 1122)", "conditions": "CAII-A647 binding fluorescence, higher = more signal"}, "[5]": {"test": "COS7 lysate on small-molecule microarray, probe aHis, 635 nm (AID 1123);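 also: z-score combines 667nm fluorescence intensity with signal-to-noise per printed compound spot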", "conditions": "COS7 cell lysate, fluorescence, higher = more signal"}, "[6]": {"test": "probe aLAP1 signal on lysate-treated microarray – cell lysate, small-molecule microarray, COS7 lysate, primary screen (AID 1124);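 also: lysate comes from COS7 cells expressing LAP1 and is applied at 0.3 µg/mL; score merges spot fluorescence near 667 nm with signal-to-noise over triplicate slides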", "conditions": "probe aLAP1, fluorescence, higher = more signal"}, "Sam68 (KHDRBS1)": {"system": "Sam68 (KHDRBS1)", "test": "compounds binding KHDRBS1 protein – biochemical, small-molecule microarray, 635 nm fluorescence, primary screen (AID 1125);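 also: score merges 667 nm channel intensity with signal to noise over triplicate slides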", "conditions": "higher = more signal"}, "[7]": {"system": "Chordin-like protein 2 (CHRDL2)", "test": "compounds binding chordin-like 2 – biochemical, small-molecule microarray, 635 nm fluorescence, primary screen (AID 1126);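 also: printed compound slides probed with Chrdl2 protein at 4 µg/mL for 1 h at 4 C; score merges 667 nm emission intensity with signal to noise over three replicate slides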", "conditions": "fluorescence 635 nm, higher = more signal"}, "[8]": {"target": "Concanavalin-A (Canavalia ensiformis) (UniProt P02866)", "sequence (P02866 whole entry, looked up)": "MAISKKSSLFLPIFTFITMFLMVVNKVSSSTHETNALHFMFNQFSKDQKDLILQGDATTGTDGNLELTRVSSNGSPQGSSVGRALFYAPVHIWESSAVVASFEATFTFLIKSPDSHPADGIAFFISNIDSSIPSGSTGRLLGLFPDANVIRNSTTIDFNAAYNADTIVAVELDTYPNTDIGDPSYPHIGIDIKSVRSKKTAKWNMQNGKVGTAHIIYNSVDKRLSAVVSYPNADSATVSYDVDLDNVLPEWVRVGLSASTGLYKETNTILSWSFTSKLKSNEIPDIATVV", "test": "compounds binding concanavalin A lectin – biochemical, small-molecule microarray, Alexa647 label, 635 nm, artefact control for SMM control protein annotation, primary screen (AID 1127);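 also: z combines 667 nm emission intensity with signal-to-noise across three replicate slides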", "conditions": "ConA-A647 binding fluorescence, higher = more signal"}}, "note": "Activity calls are given as the source filed them.", "data": [{"smiles": "CCc1oc(CC[C@@H](CO)NC(=O)NCCn2cc(C3(O)CCCCC3)nn2)c(C(=O)OC)c1C(=O)OC", "values": [{"measurement": "composite z-score", "setting": "Albumin (Bos taurus)", "result": -0.272}, {"measurement": "composite Z-score", "setting": "[1]", "result": "-0.0435 (inactive)"}, {"measurement": "composite z-score", "setting": "[2]", "result": 0.232}, {"measurement": "composite z-score", "setting": "[3]", "result": -0.0813}, {"measurement": "composite z-score", "setting": "[4]", "result": -0.0227}, {"measurement": "composite z-score", "setting": "[5]", "result": 0.376}, {"measurement": "composite z-score", "setting": "[6]", "result": 0.731}, {"measurement": "composite z-score", "setting": "Sam68 (KHDRBS1)", "result": 1.18}, {"measurement": "composite z-score", "setting": "[7]", "result": 0.915}, {"measurement": "composite z-score", "setting": "[8]", "result": 1.11}]}, {"smiles": "C=CC[C@@]1(C(N)=O)N=C(c2ccc(OCCCO)cc2)O[C@@H]1c1ccccc1CN=[N+]=[N-]", "values": [{"measurement": "composite z-score", "setting": "Albumin (Bos taurus)", "result": 0.85}, {"measurement": "composite Z-score", "setting": "[1]", "result": "-0.631 (inactive)"}, {"measurement": "composite z-score", "setting": "[2]", "result": 0.185}, {"measurement": "composite z-score", "setting": "[3]", "result": -0.0712}, {"measurement": "composite z-score", "setting": "[4]", "result": 0.875}, {"measurement": "composite z-score", "setting": "[5]", "result": 3.25}, {"measurement": "composite z-score", "setting": "[6]", "result": 1.13}, {"measurement": "composite z-score", "setting": "Sam68 (KHDRBS1)", "result": 1.3}, {"measurement": "composite z-score", "setting": "[7]", "result": -0.41}, {"measurement": "composite z-score", "setting": "[8]", "result": 1}]}, {"smiles": "O=C1OCCC/C=C\\[C@H]2OC34C=CCN(Cc5ccccc5)C(=O)[C@H]3N(CCCCCCO)C(=O)[C@@H]4C12", "note": "(stereo not given in full)", "values": [{"measurement": "composite z-score", "setting": "Albumin (Bos taurus)", "result": -0.449}, {"measurement": "composite Z-score", "setting": "[1]", "result": "0.986 (inactive)"}, {"measurement": "composite z-score", "setting": "[2]", "result": -0.262}, {"measurement": "composite z-score", "setting": "[3]", "result": -0.141}, {"measurement": "composite z-score", "setting": "[4]", "result": 0.893}, {"measurement": "composite z-score", "setting": "[5]", "result": -0.19}, {"measurement": "composite z-score", "setting": "[6]", "result": 0.468}, {"measurement": "composite z-score", "setting": "Sam68 (KHDRBS1)", "result": 0.139}, {"measurement": "composite z-score", "setting": "[7]", "result": -1.24}, {"measurement": "composite z-score", "setting": "[8]", "result": -1.3}]}, {"smiles": "C=C(COC)/C(=C/C[C@@H](OC(C)=O)c1ccc(CO)o1)c1cnc2ccccc2c1", "values": [{"measurement": "composite z-score", "setting": "Albumin (Bos taurus)", "result": 0.555}, {"measurement": "composite Z-score", "setting": "[1]", "result": "0.319 (inactive)"}, {"measurement": "composite z-score", "setting": "[2]", "result": 0.25}, {"measurement": "composite z-score", "setting": "[3]", "result": 0.0616}, {"measurement": "composite z-score", "setting": "[4]", "result": 0.944}, {"measurement": "composite z-score", "setting": "[5]", "result": 0.229}, {"measurement": "composite z-score", "setting": "[6]", "result": 0.846}, {"measurement": "composite z-score", "setting": "Sam68 (KHDRBS1)", "result": 1.29}, {"measurement": "composite z-score", "setting": "[7]", "result": 1.39}, {"measurement": "composite z-score", "setting": "[8]", "result": 1.2}]}, {"smiles": "COC(=O)[C@@]1(Cc2ccc(F)cc2)[C@@H]2[C@@H](CC(=O)[C@H]2CC(=O)C(=O)N(C)C)CN1C(=O)c1ccccc1", "values": [{"measurement": "composite z-score", "setting": "Albumin (Bos taurus)", "result": 0.998}, {"measurement": "composite Z-score", "setting": "[1]", "result": "0.742 (inactive)"}, {"measurement": "composite z-score", "setting": "[2]", "result": 0.245}, {"measurement": "composite z-score", "setting": "[3]", "result": -0.041}, {"measurement": "composite z-score", "setting": "[4]", "result": 0.73}, {"measurement": "composite z-score", "setting": "[5]", "result": 2.84}, {"measurement": "composite z-score", "setting": "[6]", "result": -0.171}, {"measurement": "composite z-score", "setting": "Sam68 (KHDRBS1)", "result": 1.34}, {"measurement": "composite z-score", "setting": "[7]", "result": -0.633}, {"measurement": "composite z-score", "setting": "[8]", "result": 1.1}]}, {"smiles": "COCCOC(=O)N1C(=O)[C@@]2(c3cc(C#CCCO)ccc31)[C@H](c1ccc(OCCO)cc1)N1[C@H](c3ccccc3)[C@H](c3ccccc3)OC(=O)[C@H]1[C@@H]2C(=O)N1CCN(c2ncccn2)CC1", "values": [{"measurement": "composite z-score", "setting": "Albumin (Bos taurus)", "result": 0.679}, {"measurement": "composite Z-score", "setting": "[1]", "result": "-0.114 (inactive)"}, {"measurement": "composite z-score", "setting": "[2]", "result": 0.162}, {"measurement": "composite z-score", "setting": "[3]", "result": -0.161}, {"measurement": "composite z-score", "setting": "[4]", "result": 0.31}, {"measurement": "composite z-score", "setting": "[5]", "result": 2.03}, {"measurement": "composite z-score", "setting": "[6]", "result": 0.602}, {"measurement": "composite z-score", "setting": "Sam68 (KHDRBS1)", "result": 1.29}, {"measurement": "composite z-score", "setting": "[7]", "result": 0.718}, {"measurement": "composite z-score", "setting": "[8]", "result": 1.15}]}, {"smiles": "OC([C@@H]1CC(c2ccccc2)=NO1)[C@H]1CC(c2ccccc2)=NO1", "note": "(stereo not given in full)", "values": [{"measurement": "composite z-score", "setting": "Albumin (Bos taurus)", "result": 0.558}, {"measurement": "composite Z-score", "setting": "[1]", "result": "-0.227 (inactive)"}, {"measurement": "composite z-score", "setting": "[2]", "result": -0.0465}, {"measurement": "composite z-score", "setting": "[3]", "result": -0.0859}, {"measurement": "composite z-score", "setting": "[4]", "result": -0.11}, {"measurement": "composite z-score", "setting": "[5]", "result": -0.262}, {"measurement": "composite z-score", "setting": "[6]", "result": -0.105}, {"measurement": "composite z-score", "setting": "Sam68 (KHDRBS1)", "result": -0.285}, {"measurement": "composite z-score", "setting": "[7]", "result": 0.191}, {"measurement": "composite z-score", "setting": "[8]", "result": -0.363}]}, {"smiles": "CN1C(=O)C2C=CC(C(O)C3CCCCC3)N(Nc3ccc([N+](=O)[O-])cc3[N+](=O)[O-])C2C1=O", "note": "(stereo not given)", "values": [{"measurement": "composite z-score", "setting": "Albumin (Bos taurus)", "result": 0.892}, {"measurement": "composite Z-score", "setting": "[1]", "result": "-0.131 (inactive)"}, {"measurement": "composite z-score", "setting": "[2]", "result": 0.23}, {"measurement": "composite z-score", "setting": "[3]", "result": 0.0302}, {"measurement": "composite z-score", "setting": "[4]", "result": 0.732}, {"measurement": "composite z-score", "setting": "[5]", "result": 2.62}, {"measurement": "composite z-score", "setting": "[6]", "result": 0.605}, {"measurement": "composite z-score", "setting": "Sam68 (KHDRBS1)", "result": 1.31}, {"measurement": "composite z-score", "setting": "[7]", "result": -0.384}, {"measurement": "composite z-score", "setting": "[8]", "result": 0.955}]}, {"smiles": "CCCCCN1CC=CC23O[C@@H]4/C=C\\CCCOC(=O)C4[C@H]2C(=O)N(C(CO)C(C)C)[C@@H]3C1=O", "note": "(stereo not given in full)", "values": [{"measurement": "composite z-score", "setting": "Albumin (Bos taurus)", "result": 1}, {"measurement": "composite Z-score", "setting": "[1]", "result": "0.586 (inactive)"}, {"measurement": "composite z-score", "setting": "[2]", "result": -0.139}, {"measurement": "composite z-score", "setting": "[3]", "result": -0.14}, {"measurement": "composite z-score", "setting": "[4]", "result": 0.819}, {"measurement": "composite z-score", "setting": "[5]", "result": -0.168}, {"measurement": "composite z-score", "setting": "[6]", "result": -0.12}, {"measurement": "composite z-score", "setting": "Sam68 (KHDRBS1)", "result": -0.656}, {"measurement": "composite z-score", "setting": "[7]", "result": -0.718}, {"measurement": "composite z-score", "setting": "[8]", "result": -0.574}]}, {"smiles": "COC(=O)[C@@]1(Cc2ccc(OC)cc2)[C@H]2c3cc(C(=O)N(C)C)n(Cc4cccc5ccccc45)c3C[C@H]2CN1C(=O)c1ccccc1", "values": [{"measurement": "composite z-score", "setting": "Albumin (Bos taurus)", "result": 1.02}, {"measurement": "composite Z-score", "setting": "[1]", "result": "0.0388 (inactive)"}, {"measurement": "composite z-score", "setting": "[2]", "result": 0.726}, {"measurement": "composite z-score", "setting": "[3]", "result": 0.624}, {"measurement": "composite z-score", "setting": "[4]", "result": 0.753}, {"measurement": "composite z-score", "setting": "[5]", "result": 3.03}, {"measurement": "composite z-score", "setting": "[6]", "result": 0.506}, {"measurement": "composite z-score", "setting": "Sam68 (KHDRBS1)", "result": 0.432}, {"measurement": "composite z-score", "setting": "[7]", "result": 0.0735}, {"measurement": "composite z-score", "setting": "[8]", "result": 0.976}]}, {"smiles": "COc1cc2c(cc1O)C(C1CC1)N(Cc1cc3c(cc1Br)OCO3)CC2", "note": "(stereo not given)", "values": [{"measurement": "composite z-score", "setting": "Albumin (Bos taurus)", "result": 0.137}, {"measurement": "composite Z-score", "setting": "[1]", "result": "-0.431 (inactive)"}, {"measurement": "composite z-score", "setting": "[2]", "result": -0.318}, {"measurement": "composite z-score", "setting": "[3]", "result": -0.0703}, {"measurement": "composite z-score", "setting": "[4]", "result": 0.593}, {"measurement": "composite z-score", "setting": "[5]", "result": 0.478}, {"measurement": "composite z-score", "setting": "[6]", "result": 0.283}, {"measurement": "composite z-score", "setting": "Sam68 (KHDRBS1)", "result": -1.09}, {"measurement": "composite z-score", "setting": "[7]", "result": -0.14}, {"measurement": "composite z-score", "setting": "[8]", "result": -0.207}]}]}
